Screening data as filed in PubChem.
GPR151 ag: human GPR151 activation. Q8TDV0. PathHunter beta-arrestin GPR151 cells, luminescence. activation, % at 11.2 µM. 1% of 650,000 active; in the data active = activation above about 4.9%
Target sequence (Q8TDV0 whole entry, looked up): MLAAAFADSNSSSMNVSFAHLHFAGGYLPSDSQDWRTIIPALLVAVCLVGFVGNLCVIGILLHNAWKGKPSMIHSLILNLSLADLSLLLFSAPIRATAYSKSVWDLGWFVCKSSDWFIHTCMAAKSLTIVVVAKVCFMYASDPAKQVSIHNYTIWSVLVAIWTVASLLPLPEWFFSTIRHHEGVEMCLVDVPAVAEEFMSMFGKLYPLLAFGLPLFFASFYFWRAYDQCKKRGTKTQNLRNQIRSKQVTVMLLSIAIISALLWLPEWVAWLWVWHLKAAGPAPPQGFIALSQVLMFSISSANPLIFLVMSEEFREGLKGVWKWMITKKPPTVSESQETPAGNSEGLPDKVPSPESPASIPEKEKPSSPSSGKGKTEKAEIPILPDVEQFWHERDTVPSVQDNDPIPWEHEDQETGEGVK
MITF inh: inhibitors of human MITF; AlphaScreen MITF homodimerization, bead proximity signal; O75030; AID 1259374; inhibition, % at 2.6 µM; 0.91% of 650,000 active; in the data active = inhibition above about 50%
FBW7 activator: human FBW7 E3 ligase activation, primary screen | Q969H0 | AlphaScreen FBW7–phospho-cyclin E peptide binding, activator screen | normalized activity (activation), % at 26.1 µM | 0.13% of 650,000 active; in the data active = normalized activity above about 1.9%;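 note: purified mutant Fbw7 with reduced substrate affinity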
TEAD-YAP block: TEAD-YAP interaction inhibition | HEK-TIYL cells, TEAD-Gal4/YAP UAS-luciferase luminescence | 1.4% of 640,000 active | AID 1259422 | inhibition, % at 9.12 µM; in the data active = inhibition above about 32%
MITF inh conf: human MITF inhibition, confirmation | shares compounds with MITF inh | inhibition, % at 2.6 µM | 16% of 4,700 active | AlphaScreen MITF homodimerization, biotin/His-MITF beads;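 active = inhibition above a cutoff derived from the DMSO control wells, cut at about 28% in these data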;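 note: inhibitors lower the bead chemiluminescence by keeping MITF from dimerizing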
AS interf DR: optically interferes with AlphaScreen signal in dose response; AlphaScreen optical interference counterscreen, cell-free; 6% of 480 active; shares compounds with MITF inh; IC50, µM; AID 1259373; call rule not given here
AlphaScreen intf2: AlphaScreen optical interference, counter-screen; shares compounds with MITF inh; AID 1259376; 7.6% of 4,700 active; inhibition, % at 2.6 µM; LysRS AlphaScreen counterscreen, signal interference, triplicate;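 active = inhibition above a cutoff derived from the DMSO control wells, cut at about 30% in these data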
Hits are given with their value; . = inactive; / = no result shown; ! = repeats disagree. An excerpt weighted towards active compounds, which were near 3.5% of everything screened.

SMILES	GPR151 ag	MITF inh	FBW7 activator	TEAD-YAP block	MITF inh conf	AlphaScreen intf2	others
CCn1c2ccccc2c2nnc(SCC(=O)Nc3cccc(C)c3)nc21	.	.	.	.	/	/
Cn1cc(-c2ccnn2C)c(-c2ccnc(Nc3ccc(N4CCOCC4)cc3)c2)n1	.	.	.	.	/	/
Cc1cccnc1CNC(=O)CCc1nnc(CCCCc2ccccc2)o1	.	.	.	.	/	/
COc1ccc(Cl)cc1NC(=O)CCn1nc(C)c(C)c1C	.	.	.	.	/	/
O=C(Cn1cnc2ccccc2c1=O)N1CCN(c2ccc(-c3ccccn3)nn2)CC1	.	116.3	.	.	111.8	100.6
Cc1cccc(C(C)(C)C)c1OCCCN1CCN(C)CC1	.	68	.	.	.	.
CCOCCn1c(=NC(=O)C2=COCCO2)sc2cc(C)ccc21	.	.	.	.	/	/
CCOC(=O)c1[nH]c2c(c1C)C(=O)CC(c1ccc(OCC)c(OC)c1)C2 (stereo unspecified)	.	.	.	.	/	/
CCOC(=O)c1cnn(-c2ncnc3sc(C)c(-c4ccc(F)cc4)c23)c1N	.	.	.	.	/	/
Cc1ccc(OCCN2CCN(C)CC2)c([N+](=O)[O-])c1	.	76	.	.	.	.
CC1CCCC(NC(=O)C2N(CCc3ccccc3)C(=O)C3C(C(=O)Nc4cccc(Cl)c4)C4C=CC32O4)C1C (stereo unspecified)	.	.	.	.	/	/
COc1ccc(NC(=S)NCc2ccc3c(c2)OCO3)c(OC)c1	.	.	.	.	/	/
CCN(CC)CCN1CC(c2ccccc2)CC1=O (stereo unspecified)	.	58	.	.	.	.
CCn1c(C)[n+](CC)c2ccc(Cl)cc21	.	57	.	.	.	.
COCCN(Cc1cc2cc3c(cc2nc1Cl)OCO3)C(=O)c1cccc(F)c1	.	.	.	.	/	/
CN1CCN(C(=O)C2CCCN(S(=O)(=O)c3ccc(F)cc3)C2)CC1 (stereo unspecified)	.	74	.	.	.	.
CCc1ccc(C2(C)SC(NC(C)=O)=NN2C(C)=O)cc1 (stereo unspecified)	.	.	.	.	/	/
CCOc1ccccc1C(=O)Nc1ccc2c(c1)C(=O)Nc1ccccc1O2	.	53	.	.	.	.
CN(C)CCNCCOc1ccc2ccccc2c1Br	.	59	.	.	.	.
CN(C(=O)CCNS(=O)(=O)c1cc(Br)cnc1N)C1CCCCC1	.	.	.	.	/	/
CC1CCC(N2CCN(Cc3ccco3)CC2)CC1 (stereo unspecified)	.	71	.	.	27	.	AS interf DR=.
C/C(=N\NC(=O)c1nc2nc(C)cc(C)n2n1)c1ccc(O)cc1O	.	.	.	.	/	/
COC(=O)C1(O)CC(CC(C)C)=NN1C(=O)c1ccccc1 (stereo unspecified)	.	71	.	.	.	.
CN1CCN(C(=O)/C(=C/c2ccc3c(c2)OCO3)NC(=O)c2cccs2)CC1	.	.	.	.	/	/
S=C(Nc1ccc2ocnc2c1)NC1CCCCC1	.	.	.	.	/	/
SMILES	GPR151 ag	MITF inh	FBW7 activator	TEAD-YAP block	MITF inh conf	AlphaScreen intf2	others
COc1cc(C(=O)N2N=C(C3CC3)CC2(O)C(F)(F)F)cc(OC)c1OC (stereo unspecified)	.	.	.	.	/	/
Cc1cccc(C(=O)Nc2sc3c(c2C(=O)Nc2cccnc2)CCCC3)c1	.	.	.	.	/	/
CCOc1ccc(-c2cn3c4ccccc4n(CCN(CC)CC)c3n2)cc1	.	.	.	.	/	/
COc1cccc(-c2cc(CNC(=O)c3ccc4c(c3)OCO4)no2)c1	.	51	.	.	.	.
Clc1cc2c(c3ncccc13)OCN(C1CCCC1)C2	.	97	.	66	99	101
COCCn1c(SCC#N)nnc1-c1ccccc1	.	65	.	.	.	.
CN1CCN(Cc2coc3c(Cl)cc(Cl)cc3c2=O)CC1	.	64	.	.	.	.
CC(C)n1nccc1NC(=O)CCl	.	.	.	.	/	/
Cc1ccc(-c2csc3nc(CN(C)C4CCN(C)CC4)[nH]c(=O)c23)cc1	.	59	.	.	.	.
Cc1ccccc1CSc1nc2[nH]ncc2c(=O)[nH]1	.	.	.	.	/	/
CCCCNCCOc1ccccc1OCC	.	61	.	.	33	.	AS interf DR=.
COc1cc(OC)c(OC)cc1CN(CCCN(C)C)CCCN(C)C	.	54	.	.	.	.
O=C(c1ccc(Cl)cc1)c1ccc(NC(=O)c2cc(Br)cc(Br)c2O)cc1Cl	.	.	.	.	/	/
O=C(O)c1ccc(-n2cccc2)cc1Cl	.	79	.	.	75	.	AS interf DR=.
CC1CN(Cc2c(O)ccc3ccccc23)CC(C)O1 (stereo unspecified)	.	.	.	.	/	/
COc1cccc(Nc2cc(N3CCCC3)c3noc4c3c2C(=O)c2ccccc2-4)c1	.	.	.	.	/	/
CCOc1ccccc1/C=N/Nc1ncnc2nc[nH]c12	.	.	.	.	/	/
O=S(=O)(c1ccc(Cl)cc1)N1CCN(Cc2cccc(Br)c2)CC1	.	51	.	.	.	.
COc1ccc(C(=O)N2CCN(Cc3cccc(Cl)c3)CC2)cc1OC	.	51	.	.	.	.
Cc1ncc(CO)c(/C=N/NC(=S)Nc2ccc(Cl)cc2)c1O	.	64	.	.	.	.
CC(=O)c1ccc(OCCCCN2CCN(C)CC2)cc1	.	52	.	.	.	.
COc1ccc(NC(=S)N(Cc2cccnc2)Cc2ccccc2Cl)cc1	.	.	.	.	/	/
CC1CCN(C2CCN(Cc3cccc(Cl)c3)CC2)CC1	.	57	.	.	.	.
COc1ccc(C(=O)c2oc3ccc(NC(C)=O)cc3c2C)cc1	.	.	.	.	/	/
Cc1sc2ncn(CC(=O)NCC(=O)N3CCN(c4ccc(F)cc4)CC3)c(=O)c2c1C	.	68	.	.	.	.
SMILES	GPR151 ag	MITF inh	FBW7 activator	TEAD-YAP block	MITF inh conf	AlphaScreen intf2	others
Cc1cc(Br)ccc1OCCOCCNC(C)(C)C	.	62.9	.	.	.	.
CC(C)N1C(=O)C2C(C(=O)Nc3ccc(Cl)c(Cl)c3)C3(C)C=CC2(O3)C1C(=O)NC1CCCCC1 (stereo unspecified)	.	.	.	.	/	/
Clc1cc2c(c3ncccc13)OCN(Cc1cccnc1)C2	.	94	.	84	96	100
NC(=O)c1c(NC(=O)c2ccccc2)sc2c1CCCCC2	.	.	.	.	/	/
CC1=NN(C(=S)c2ccccc2)C(C)(O)C1 (stereo unspecified)	.	.	.	.	/	/
CCn1c2ccccc2c2cc(CN3CCN(Cc4ccccc4F)CC3)ccc21	.	82	.	.	.	.
CCCCC(=O)N/N=C(\C)CC(=O)Nc1cccc(I)c1	.	.	.	.	/	/
Cc1ccc(C(=O)NC(Cc2c[nH]c3ccccc23)C(=O)O)cc1 (stereo unspecified)	.	.	.	.	/	/
O=S(=O)(NCc1ccccc1)c1cccc(S(=O)(=O)c2ccccc2)c1	.	.	.	.	/	/
COc1ccc(F)c(CN2CCc3nnc(C(C)NC(=O)c4ccco4)n3CC2)c1 (stereo unspecified)	.	.	.	.	/	/
COc1ccc(Br)cc1C1C2=C(CC(C)(C)CC2=O)Nc2nc(SC)nn21 (stereo unspecified)	.	.	.	.	/	/
Cc1nc2nc3ccccc3nc2n1-c1ccc(F)cc1	.	.	.	.	/	/
Cc1cccc(NC(=O)C2C3C=CC4(O3)C2C(=O)N(CCCN2CCOCC2)C4C(=O)NC2CCCCC2C)c1 (stereo unspecified)	.	.	.	.	/	/
